From PubChem
PrPC surface inh – inhibitors of human cell surface prion protein PrPC | P04156 | TR-FRET read-out | inhibition, % at 13.8 µM | hit rate 0.43% among 370,000 | AID 720596; in the data active means inhibition above about 24%
PfHsp40 rescue – rescue of PfHsp40-mediated yeast toxicity; hit rate 0.68% among 340,000; growth rescue, % at 12.5 µM; S. cerevisiae expressing PfHsp40, growth rescue, ATP luminescence; AID 504582; in the data active means growth rescue above about 28%, passing the limit was not always enough; inconclusive means no clear call, values can overlap the other calls;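 further: yeast W303a lacking pdr1 and pdr3 grown in galactose medium; growth measured after three days at 30 °C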
MazF activator – MazEF (E. coli) toxin RNase activation; activation, % at 20 µM; FAM/BHQ RNA-DNA oligo cleavage fluorescence, 5 h; P0AE70; hit rate 0.32% among 350,000; AID 504720; in the data active means activation above about 50%
Target sequence (P0AE70 whole entry, looked up): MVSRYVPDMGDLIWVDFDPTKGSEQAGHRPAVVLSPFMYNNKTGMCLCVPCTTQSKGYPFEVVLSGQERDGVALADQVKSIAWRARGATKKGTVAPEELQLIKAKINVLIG
PrP UTR inh – inhibition of PrP 5' UTR reporter expression | cell-based PrP 5' UTR mRNA reporter, plate reader | inhibition, % (test concentration not listed) | hit rate 0.35% among 340,000; in the data active means inhibition above about 52%
BJeLR viability – kills HRASV12-expressing BJeLR cells; BJeLR (HRASV12) viability, CellTiter-Glo ATP luminescence, 48 h; inhibition, % (test concentration not listed); hit rate 0.17% among 300,000; in the data active means inhibition above about 50%; inconclusive means no clear call, values can overlap the other calls
DUSP3 inh – inhibitors of human VHR1 phosphatase (DUSP3); recombinant VHR phosphatase, pNPP absorbance; inhibition, % at 13.3 µM; hit rate 0.52% among 290,000; AID 1654; in the data active means inhibition above about 50%
Target sequence (P51452 whole entry, looked up): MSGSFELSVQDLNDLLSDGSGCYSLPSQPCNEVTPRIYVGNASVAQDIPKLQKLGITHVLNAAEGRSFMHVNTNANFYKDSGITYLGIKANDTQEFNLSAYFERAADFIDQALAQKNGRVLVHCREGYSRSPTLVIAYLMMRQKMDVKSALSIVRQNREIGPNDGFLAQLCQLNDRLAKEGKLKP
Of the large screens only hits and unclear results are named; the others gave an inactive call. In the library only some 2.1% were active in any assay of this set; here they are far more common.

COc1cc(/C=N/NC(=O)c2cccnc2)ccc1OC(=O)c1ccc2c(c1)OCO2	MazF activator 72
COc1ccc(NC(=O)C(C)N2CCN(C)CC2)cc1 (stereo not drawn)	none
CC(=O)N1CCc2c(sc(NC(=O)Cc3ccc(C)cc3C)c2C#N)C1	DUSP3 inh 58
CCCCNC(=O)CCCCCn1c(=O)[nH]c2cc(OC)c(OC)cc2c1=O	none
COc1ccc(NC(=O)N2CCC(c3nc4ccc(Cl)cc4[nH]3)CC2)cc1OC	none (no result: PfHsp40 rescue, MazF activator, PrP UTR inh, BJeLR viability, DUSP3 inh)
COc1cc(/C=N/NC(=O)c2cccnc2)ccc1OC(=O)c1cc(OC)c(OC)c(OC)c1	none
CCc1ccccc1NC(=O)C1CCCN(c2ncccn2)C1 (stereo not drawn)	DUSP3 inh 50
O=c1[nH]c(C2CCN(S(=O)(=O)c3ccc4c(c3)OCCO4)CC2)nc2c1nnn2Cc1ccccc1	DUSP3 inh 52.9
COc1cccc(N2CCN(S(=O)(=O)c3cn(C)cn3)CC2)c1	none
COc1ccc2c(c1)OC[C@H]1[C@H]2N2C(=O)c3cc(Br)ccc3NC(=O)[C@@]2(C)[C@H]1c1ccccc1	PfHsp40 rescue 333.3 (no result: PrPC surface inh, BJeLR viability, DUSP3 inh)
C[C@H]1CNC(=O)C(=O)N1C[C@H](Cc1ccc(O)cc1)NC(=O)CC12CC3CC(CC(C3)C1)C2	none
CCCCCCCCN1C(=O)[C@H](CC(=O)NCCCN2CCCC2=O)C[C@@]2(C(=O)OC)CCCCC=C12	none (no result: PfHsp40 rescue, MazF activator, PrP UTR inh, BJeLR viability, DUSP3 inh)
CC(C)(C)n1nc(-c2ccc(F)cc2)c2c(N)ncnc21	PfHsp40 rescue 454.5
COc1cccc(NS(=O)(=O)c2ccc3c(c2)CCN3C(C)=O)c1	none
CCOC(=O)C1=C(C)NC2=C(C(=O)C(C(=O)OCC)C(c3ccco3)C2)C1c1ccccn1 (stereo not drawn)	MazF activator 62.5
Cc1ccc(CC(=O)Nc2nc3ccccc3s2)cc1	none
C=CCC1c2cccc(C(=O)O)c2C(=O)N1c1cccc(C)c1 (stereo not drawn)	PfHsp40 rescue 158.6
Nc1[nH]c(C(=O)c2ccccc2)c(-c2ccc(Cl)cc2)c1C(=O)c1c[nH]c2ccccc12	none (no result: PfHsp40 rescue, MazF activator, PrP UTR inh, BJeLR viability, DUSP3 inh)
S=C1Cc2ccccc2C(c2ccc(Cl)cc2)N1 (stereo not drawn)	none
COc1ccc(Nc2nc(N)c(C(=O)c3ccc(F)cc3)s2)cc1	PfHsp40 rescue 33.6
CNC(=O)c1cc(S(=O)(=O)Nc2ccc(C)cc2C)ccc1C	none
CN(CC(=O)Nc1ccc(F)cc1)C(=O)COC(=O)CNC(=O)c1ccc(Cl)cc1Cl	none (no result: DUSP3 inh)
CCCn1c(C)cc(C(=O)COc2ccc(C)nc2[N+](=O)[O-])c1C	DUSP3 inh 54
Cc1ccc(NC(=O)c2cc3nc(C)cc(C)n3n2)cc1	PfHsp40 rescue 47
CC(=O)c1cc(NC(=O)c2cccc(C(F)(F)F)c2)c(=O)oc1/C=C/N(C)C	MazF activator 180
CN(C(=O)Cn1cnc([N+](=O)[O-])n1)C1CCCCC1	none
COc1cnn(-c2ccccc2)c(=O)c1SCc1ccc(Cl)cc1Cl	PfHsp40 rescue 88
COc1cc(N=Nc2ccc3ccccc3c2)ccc1O	PfHsp40 rescue 153
CCCOC(=O)CC1C(=O)NCCN1Cc1cc(OC)cc(OC)c1 (stereo not drawn)	PfHsp40 rescue 40
CC1(C)Cc2cccc(OCC(=O)N3CCN(c4cccc(Cl)c4)CC3)c2O1	none (no result: DUSP3 inh)
CCN(CC)C(=O)CSc1ncnc2sc(C)c(C)c12	none
Clc1ccc(CN2CCC(Cc3ccccc3)CC2)cc1	none
COc1cc2c(cc1OC)C(=O)N1[C@H]3c4ccccc4OC[C@@H]3[C@H](c3ccccc3)[C@]1(C)C(=O)N2	PfHsp40 rescue 63.5 (no result: BJeLR viability, DUSP3 inh)
COCCN(Cc1ccco1)C(=O)C1CCCN(c2ncnc3c2nc2n3CCCCC2)C1 (stereo not drawn)	DUSP3 inh 52
Cc1nnc(NC(=O)C2CC(=O)N(c3ccccc3)C2)s1 (stereo not drawn)	none
CCC(C)NC(=O)Nc1ccccc1C (stereo not drawn)	DUSP3 inh 52
C/C(=N\Nc1ncc(Cl)cc1Cl)c1ccccn1	PrP UTR inh 78, BJeLR viability 67 (no result: PrPC surface inh)
O=C(CCCN1C(=O)/C(=C/c2cccc(Br)c2)SC1=S)NCCCN1CCOCC1	BJeLR viability 77
O=C(Nc1ccccc1)Nc1cccc(-c2nnco2)c1	DUSP3 inh 53
COc1cc2c(c(OC)c1OC)-c1ccc(O)c(=O)cc1[C@@H](NC(C)=O)CC2	PfHsp40 rescue 325.5 (no result: BJeLR viability, DUSP3 inh)
Cc1ccc(O)c(C(=O)c2cc(C#N)c(=O)n(Cc3ccccc3)c2)c1	none
O=S(=O)(c1ccccc1)N1CCN(C(c2ccccc2)c2ccc(OC(F)(F)F)cc2)CC1 (stereo not drawn)	none
Nn1cnnc1SCC(=O)Nc1ccc(C2CCCCC2)cc1	none
CC[n+]1c(C)sc2c3ccsc3ccc21	DUSP3 inh 51
S=C1NC[C@H](Cc2ccccc2)N1CCCCC1CCCCC1	PfHsp40 rescue 64
COC(=O)c1ccc(N(C(=O)CNC(=O)c2ccco2)C(C(=O)NCC2CCCO2)c2ccc(OC)c(OC)c2)cc1 (stereo not drawn)	none
C[n+]1cn(/N=C/c2ccccc2)c2ccccc21	DUSP3 inh 54
NCCCCC(NC(=O)C1CCCN1C(=O)C1CSSCC(N)C(=O)NC(Cc2ccc(O)cc2)C(=O)NC(Cc2ccccc2)C(=O)NC(CCC(N)=O)C(=O)NC(CC(N)=O)C(=O)N1)C(=O)NCC(N)=O (stereo not drawn)	none (no result: PrPC surface inh, PfHsp40 rescue, MazF activator, PrP UTR inh, BJeLR viability)
CC(NC(=O)CN1C(=O)NC2(CCCC2)C1=O)c1ccc(Cl)cc1Cl (stereo not drawn)	PfHsp40 rescue 61 (no result: BJeLR viability, DUSP3 inh)
COc1cccc(-n2nnc3c(=O)n(Cc4c(F)cccc4Cl)cnc32)c1	MazF activator 90.0
COc1cc2c(cc1OC)CN(C(=O)c1ccc(N3CCCC3)c([N+](=O)[O-])c1)CC2	none (no result: DUSP3 inh)
COc1ccc(NS(=O)(=O)c2ccc(NN=Cc3ccc(C(=O)O)cc3)c([N+](=O)[O-])c2)cc1	none (no result: PfHsp40 rescue, MazF activator, PrP UTR inh, BJeLR viability, DUSP3 inh)
O=C(CSc1ccccc1)NNC(=O)c1ccccc1O	none
O=C1/C(=C/c2ccc([N+](=O)[O-])cc2)Oc2cc(O)ccc21	DUSP3 inh 57
COc1ccccc1NS(=O)(=O)c1cc(NC(=O)c2sccc2C)ccc1N1CCOCC1	none
Cc1ccccc1-c1noc(-c2ccc(O)cc2)n1	PfHsp40 rescue 128.7
CC(C)(C)[C@@H]1C=C(C(=O)O)[C@H](c2ccc(Cl)cc2)N1S(=O)(=O)c1ccccc1	none (no result: BJeLR viability, DUSP3 inh)
Cc1ccc(C2=N/C(=C\c3cccc(F)c3)C(=O)O2)cc1	none
Cc1cccc(C)c1NC(=O)CSc1nnc(NC(=O)CN2CCOCC2)s1	PfHsp40 rescue 64
COc1ccc(NC(=O)CSCC(=O)N(C)CC(=O)Nc2ccc(Cl)c(C(F)(F)F)c2)cc1	none (no result: DUSP3 inh)
COC(=O)C1CN(Cc2cn(Cc3ccc(OC)cc3)nn2)CCS(=O)(=O)N1Cc1ccc(F)cc1 (stereo not drawn)	none (no result: PfHsp40 rescue, MazF activator, PrP UTR inh, BJeLR viability, DUSP3 inh)
Cc1cccc(C(=O)OCC(=O)N2c3ccccc3CC2C)c1C (stereo not drawn)	none (no result: PfHsp40 rescue, PrP UTR inh, BJeLR viability, DUSP3 inh)
CCCCCNC(=O)CCCCn1c(=O)[nH]c2cc(OCC)c(OCC)cc2c1=O	DUSP3 inh 51.2
